Experimental data from the supplement of paper PMC10338343.
± gives the standard deviation.

system: MILI (PIWIL2) piRISC loaded with piRNA #1 (26 nt); assay: pre-steady-state target cleavage rate (min^-1); guide: piRNA #1 5'p-UGAGGUAGUAGGUUGUAUAGUAUCCA; higher = faster piRNA-guided slicing of the target; conditions: auxiliary factor: 500 nM mouse GTSF1
Procedure, shortened: (§1)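 The method was Cleave-'n-Seq, in which uncleaved targets from a transcribed, DNA-blocked target RNA library were sequenced after exposure to active affinity-purified piRISC carrying one synthetic guide, with or without GTSF1 partner protein. Reactions contained 0.1 nM library, 1 nM piRISC and, where present, 500 nM GTSF1 in HEPES–potassium acetate buffer at 33 °C for 0–8 or 0–960 min. Reads were normalised to depth and to weakly complementary targets, three trials were pooled, and k3 was capped at 0.0001 min^-1. The pre-steady-state cleavage rate came from a burst-and-steady-state fit.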

Row | Sequence | pre-steady-state target cleavage rate
1 | GGAGUGGAAACUAUACUACCUACUACCUCA | 0.193 ± 0.016
2 | GGAGACCAUACUAUACAACCUACUAGCACA | 0.0527 ± 0.018
3 | GGAGACCUAUCUAUACAACCUACUACUUCA | 0.0866 ± 0.0097
4 | GGAGUGGAUACUAUACAACCUACUAUCUCA | 0.137 ± 0.011
5 | GGAGACGAUACUAUACAACCUACUUCCACA | 0.0194 ± 0.0082
6 | GGAGACGAUACUAUACAAGCUUCUACCUCA | 0.0442 ± 0.0052
7 | GGAGACCAUACUAUGACAACCUACUACCUCA | 0.165 ± 0.017
8 | GGAGACGAUACUUUACAAGCUACUACCUCA | 0.235 ± 0.015
9 | GGAGAGGACUACUAUACAACCUACUACCUCA | 0.186 ± 0.016
10 | GGAGUGCAUACAAUACAACCUACUACCUCA | 0.186 ± 0.013
11 | GGAGACGAUACUAUACAACCUACUACCAUCA | 0.134 ± 0.013
12 | GGAGACCAUACUAUACAACCUACUUACCUCA | 0.175 ± 0.017
13 | GGAGUGGAUACUAUAGAACCUACUACCACA | 0.0519 ± 0.0082
14 | GGAGAGGAUACUAUACAACCUACUACCUA | 0.104 ± 0.013
15 | GGAGAGGAUACUAUCACAACCUACUACCUCA | 0.136 ± 0.011
16 | GGAGACCUAACUAUACUACCUACUACCUCA | 0.125 ± 0.022
17 | GGAGACCACUACUAUACAACCUACUACCUCA | 0.149 ± 0.016
18 | GGAGAGCAUACUAUACAAGCUACUACCUCA | 0.22 ± 0.015
19 | GGAGUGGAUACUAAUCAACCUACUACCUCA | 0.144 ± 0.01
20 | GGAGUGGAUACUAUACAACCUACAUCCUCA | 0.00356 ± 0.0016

Row | Sequence | pre-steady-state target cleavage rate
21 | GGAGAGGAUACUAUACAACCUACUACCACA | 0.171 ± 0.017
22 | GGAGACCUUACUAUACAACCUACUACCUUA | 0.174 ± 0.019
23 | GGAGUGGAUAUUAUACAACCUACUACCUCA | 0.178 ± 0.0094
24 | GGAGACCAUACUAUAUAACCUACUACCUCA | 0.155 ± 0.016
25 | GGAGACCAUACUAUACAUCCAACUACCUCA | 0.00924 ± 0.0032
26 | GGAGACCUUACUAUCCAACCUACUACCUCA | 0.17 ± 0.018
27 | GGAGUGGAUUCUAUACAACCUUCUACCUCA | 0.00777 ± 0.0028
28 | GGAGACGAUACUAUACAACCUUCUACCACA | 0.00864 ± 0.0028
29 | GGAGACCAUACUAUACAACCUUCUACCACA | 0.00753 ± 0.0037
30 | GGAGACGAUAUCUAUACAACCUACUACCUCA | 0.0966 ± 0.013
31 | GGAGUGGUUACUAUUCAACCUACUACCUCA | 0.202 ± 0.012
32 | GGAGACGAUAUUAUACAACCUACUACCUCA | 0.214 ± 0.013
33 | GGAGACCUAUCUACUACAACCUACUACCUCA | 0.0541 ± 0.0097
34 | GGAGACCUAUCUAUACAACCUACUACGAGA | 0.0633 ± 0.017
35 | GGAGACUAUACUAUACAACCUACUACCUCA | 0.171 ± 0.014
36 | GGAGAGGUUACUAUACAACCUACUAGCUCA | 0.00459 ± 0.0029
37 | GGAGAGCAUACUAUACAACCUAGUACCUCA | 0.0618 ± 0.013
38 | GGAGAGGAUACUAUUACAACCUACUACCUCA | 0.167 ± 0.012
39 | GGAGACGAUACUAUACAAGCUACUACCUGA | 0.202 ± 0.022
40 | GGAGACCAUACUAUUCAACCUACUACCUGA | 0.114 ± 0.018

system: EfPiwi piRISC loaded with piRNA #1 (26 nt); assay: pre-steady-state target cleavage rate (min^-1); auxiliary factor: 500 nM Ephydatia muelleri Gtsf1; guide: piRNA #1 5'p-UGAGGUAGUAGGUUGUAUAGUAUCCA; MIWI and MILI are mouse PIWI proteins and EfPiwi is from a freshwater sponge; tags in brackets are library labels; higher = faster piRNA-guided slicing of the target; conditions: not given
Procedure, shortened: as §1

Row | Sequence | pre-steady-state target cleavage rate
41 | GGAGUGGAAACUAUACUACCUACUACCUCA | 0.00676 ± 0.0042
42 | GGAGACCAUACUAUACAACCUACUAGCACA | 0.00447 ± 0.0023
43 | GGAGACCUAUCUAUACAACCUACUACUUCA | 0.0119 ± 0.0067
44 | GGAGUGGAUACUAUACAACCUACUAUCUCA | 0.0684 ± 0.026
45 | GGAGACGAUACUAUACAACCUACUUCCACA | 0.00373 ± 0.0021
46 | GGAGACGAUACUAUACAAGCUUCUACCUCA | 0.0034 ± 0.0019
47 | GGAGACCAUACUAUGACAACCUACUACCUCA | 0.00762 ± 0.0033
48 | GGAGACGAUACUUUACAAGCUACUACCUCA | 0.00342 ± 0.0026
49 | GGAGAGGACUACUAUACAACCUACUACCUCA | 0.00553 ± 0.0037
50 | GGAGUGCAUACAAUACAACCUACUACCUCA | 0.0102 ± 0.0044
51 | GGAGACGAUACUAUACAACCUACUACCAUCA | 0.00489 ± 0.002
52 | GGAGACCAUACUAUACAACCUACUUACCUCA | 0.00697 ± 0.0031
53 | GGAGUGGAUACUAUAGAACCUACUACCACA | 0.0024 ± 0.001
54 | GGAGAGGAUACUAUACAACCUACUACCUA | 0.217 ± 0.081
55 | GGAGAGGAUACUAUCACAACCUACUACCUCA | 0.0777 ± 0.031
56 | GGAGACCUAACUAUACUACCUACUACCUCA | 0.00314 ± 0.0024
57 | GGAGACCACUACUAUACAACCUACUACCUCA | 0.0313 ± 0.014
58 | GGAGAGCAUACUAUACAAGCUACUACCUCA | 0.00318 ± 0.0023
59 | GGAGUGGAUACUAAUCAACCUACUACCUCA | 0.00495 ± 0.0038
60 | GGAGUGGAUACUAUACAACCUACAUCCUCA | 0.00282 ± 0.0012

Row | Sequence | pre-steady-state target cleavage rate
61 | GGAGAGGAUACUAUACAACCUACUACCACA | 0.00641 ± 0.0021
62 | GGAGACCUUACUAUACAACCUACUACCUUA | 0.0898 ± 0.034
63 | GGAGUGGAUAUUAUACAACCUACUACCUCA | 0.00879 ± 0.0043
64 | GGAGACCAUACUAUAUAACCUACUACCUCA | 0.00757 ± 0.0042
65 | GGAGACCAUACUAUACAUCCAACUACCUCA | 0.00245 ± 0.0022
66 | GGAGACCUUACUAUCCAACCUACUACCUCA | 0.0791 ± 0.034
67 | GGAGUGGAUUCUAUACAACCUUCUACCUCA | 0.00415 ± 0.0028
68 | GGAGACGAUACUAUACAACCUUCUACCACA | 0.00454 ± 0.0022
69 | GGAGACCAUACUAUACAACCUUCUACCACA | 0.00301 ± 0.0027
70 | GGAGACGAUAUCUAUACAACCUACUACCUCA | 0.00603 ± 0.0041
71 | GGAGUGGUUACUAUUCAACCUACUACCUCA | 0.00293 ± 0.0021
72 | GGAGACGAUAUUAUACAACCUACUACCUCA | 0.00616 ± 0.0034
73 | GGAGACCUAUCUACUACAACCUACUACCUCA | 0.00749 ± 0.0039
74 | GGAGACCUAUCUAUACAACCUACUACGAGA | 0.00279 ± 0.0027
75 | GGAGACUAUACUAUACAACCUACUACCUCA | 0.0352 ± 0.014
76 | GGAGAGGUUACUAUACAACCUACUAGCUCA | 0.00306 ± 0.0015
77 | GGAGAGCAUACUAUACAACCUAGUACCUCA | 0.00276 ± 0.0014
78 | GGAGAGGAUACUAUUACAACCUACUACCUCA | 0.0933 ± 0.04
79 | GGAGACGAUACUAUACAAGCUACUACCUGA | 0.00333 ± 0.0015
80 | GGAGACCAUACUAUUCAACCUACUACCUGA | 0.00313 ± 0.0026
